MITF TRPM1 inh: MITF TRPM1 promoter inhibition in SK-MEL-5 cells; 0.83% of 330,000 active; SK-MEL-5 TRPM1 promoter luciferase, 24 h; inhibition, % at 12.5 µM;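 active means mean inhibition across replicates of 60% or more, whatever share of single replicates reaches that level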
HIF-2a block: blocks HIF-2a reporter activity; 786-0 RCC cells HIF-2a reporter, luciferase luminescence, overnight; inhibition, % at 18.8 µM; 0.72% of 360,000 active;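 active means inhibition of the luminescence signal of 40% or more relative to plate controls, in a single-dose primary screen at 18.75 µM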
Peg3 promoter: inhibitors of Peg3 promoter | inhibition, % at 20 µM | 1.7% of 360,000 active | HeLa PEG-Prom luciferase reporter, luminescence, overnight;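 active means inhibition of at least 50% at 20 µM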
CF NFkB block: blocks PAF-induced NF-kB reporter in cystic fibrosis cells. 0.86% of 360,000 active. KKLEB NF-kB-GFP reporter, GFP fluorescence overnight. inhibition, % at 5 µM;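 active means at least 50% inhibition at 5 µM, scaled per plate between neutral and stimulator controls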;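 further: PAF is a Pseudomonas aeruginosa culture filtrate used as stimulus; plate controls were PAF-stimulated DMSO wells for no effect and unstimulated DMSO wells for full effect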
KKLEB cytotox: CF airway cell cytotoxicity counter-screen; KKLEB CF airway cells viability, ATPlite luminescence, overnight; stronger effect = lower value; cells stimulated with P. aeruginosa culture filtrate; activity change (cytotoxicity), % at 5 µM; 0.36% of 360,000 active; AID 602141;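 active means corrected activity change at or below -50% at 5 µM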
Shn3 inh set2: inhibitors of Schnurri-3 3'UTR reporter in osteoblasts; 0.52% of 360,000 active; AID 588674; inhibition, % at 12.5 µM; Clone20 osteoblast Shn3 3'UTR firefly luciferase, 24 h;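 active means mean inhibition of at least 75% with every replicate also reaching 75%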;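 further: 0% = median of neutral control wells and 100% = pilot-screen positive control compound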
CF NFkB conf: confirmation of cystic fibrosis induced NF-kB inhibitors; KKLEB CF airway cells, PAF-induced NF-kB-GFP fluorescence, overnight; shares compounds with CF NFkB block; inhibition, % at 5 µM; 64% of 1,300 active; in the data active means inhibition above about 40%;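 further: stimulus PAF is a Pseudomonas aeruginosa filtrate and not platelet activating factor; plate controls were DMSO wells with stimulus for no effect and unstimulated DMSO wells for full effect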
* marks the source's active call; other numbers are inactive results; u = inconclusive; x = not tested or not shown; ! = not confirmed by another sample. The list is not random: actives were taken first. Their share in the collection is about 2.7%.

SMILES | MITF TRPM1 inh | HIF-2a block | Peg3 promoter | CF NFkB block | KKLEB cytotox | Shn3 inh set2 | CF NFkB conf
Cc1cccc(CNc2ncnc3ccc(-c4ccc5c(c4)OCCO5)cc23)c1 | 31 | 16 | 21 | 5 | -2 | 8 | x
C(=N\Nc1ccccn1)/c1ccc2c(c1)OCCO2 | -71 | -133 | -223 | 9 | -9 | -80 | x
Cc1ccc(COc2ccc(/C=N/NC(=O)c3ccc(CN4CCOCC4)cc3)cc2)cc1 | 3 | -51 | -141 | -11 | -21 | 12 | x
O=C(COC(=O)c1ccc2ncsc2c1)Nc1ccc(OC(F)(F)F)cc1 | -8 | -21 | -16 | 52* | 6 | -11 | 16
CCCOc1ccc(C(=O)OCCN(CC)CC)cc1N | 6 | -15 | 5 | 75* | 4 | -4 | 16
C=CCN(C(=O)c1csnn1)C(C(=O)NC1CCCC1)c1c(F)cccc1Cl (centres undefined) | 3 | 4 | 27 | -10 | 4 | 1 | x
Cc1ccc(-c2csc3ncnc(NCCN4CCOCC4)c23)cc1 | 15 | 31 | 27 | 58* | -23 | 17 | 47*
Oc1ccc(C[C@H]2CNC(=S)N2CC2CCCN2C[C@H](Cc2ccc(O)cc2)N2C[C@H](Cc3ccc(O)cc3)N(CC3CCCCC3)C2=S)cc1 (some centres undefined) | 55 | -36 | 43 | 59* | -13 | 62 | 59*
COc1ccccc1CNc1ncc(-c2ccc(F)cc2)n1C | -8 | -39 | -37 | -25 | -6 | 0 | x
CCCCn1nnc(NC(=O)c2sc3cc(Cl)ccc3c2Cl)n1 | -5 | -29 | -30 | -12 | 1 | -21 | x
CCOc1cc(C(=S)N2CCOCC2)ccc1OC(=O)c1cc(OC)c(OC)c(OC)c1 | 10 | 22 | 17 | -14 | 2 | 2 | x
COc1cccc(-c2nnc3sc(C4CCCCC4)nn23)c1 | 0 | -75 | -27 | 86* | 4 | -8 | 96*
CC(C)C[C@H]1CN=C(N(C)C)N1CC(C)C | -8 | 12 | -17 | -12 | 21 | 19 | x
Cc1ccc(S(=O)(=O)Nc2ccccc2O)cc1 | x | -10 | x | x | x | x | x
COc1cc(O)c(CC=C(C)C)c(O)c1C(=O)CCc1ccc(O)cc1 | -11 | -303 | 13 | 52* | -4 | -3 | 44*
O=C(c1cccs1)c1ccc(-c2cccs2)s1 | 1 | -20 | -41 | -1 | -26 | -13 | x
CCc1nnc(NC(=O)CSc2ccc(-c3nc4ccc(C)cc4[nH]3)cn2)s1 | 20 | -153 | -259 | 12 | -42 | -2 | x
CC(NC(=O)c1ccc([N+](=O)[O-])o1)C1CC2CCC1C2 (centres undefined) | 50 | 7 | 41 | 62* | -9 | 12 | 25
C=C1C(=O)O[C@@]23[C@H]1CC[C@@H](C)[C@@H]2CC[C@@]1(C)O[C@@H]31 | 85* | 19 | -102 | 54* | 4 | -19 | 71*
c1cncc(CNc2ncnc3ccc(-c4ccc5c(c4)OCO5)cc23)c1 | -2 | 24 | 18 | 36 | -2 | 14 | 29
CN(C)Cc1ccccc1C(O)(c1ccccc1)c1ccccc1 | 16 | 9 | -12 | 3 | -11 | 9 | x
O=c1c(-c2c(O)cc(O)c3c2O[C@H](c2ccc(O)cc2)CC3)c(-c2ccc(O)cc2)oc2cc(O)cc(O)c12 | -15 | 2 | 47 | 75* | 0 | -30 | 101*
CCOC(=O)c1c(-c2ccc(C)cc2)csc1NC(=O)c1ccc(N2C(=O)CCC2=O)cc1 | 8 | 10 | 5 | 58* | -41 | 7 | 55*
COc1ccc2sc(N(CCCN(C)C)C(=O)c3ccc(C(=O)c4ccccc4)cc3)nc2c1 | -14 | -37 | -39 | 25 | -2 | 20 | x
COC(=O)N1C(=O)[C@@](c2ccc(OC)cc2)(C(C)C)N1C(=O)OC | -7 | 27 | 46 | 69* | -12 | -14 | 57*
SMILES | MITF TRPM1 inh | HIF-2a block | Peg3 promoter | CF NFkB block | KKLEB cytotox | Shn3 inh set2 | CF NFkB conf
O=[N+]([O-])c1ccc(-n2nnnc2-c2ccccc2)c([N+](=O)[O-])c1 | 98* | 17 | 12 | 68* | -23 | 17 | -69
CCCC(=O)c1c[nH]c(C(=O)N2CCOCC2)c1 | 3 | 12 | 12 | -9 | 9 | 0 | x
CCOc1ccccc1Nc1cc(C)nc2ccc(C)cc12 | 13 | 15 | 21 | 1 | -5 | 39 | x
C=C1C[C@H]2[C@@H]3C=C(C)C4=CC(=O)CC[C@]4(C)[C@H]3CC[C@]2(C)[C@@]1(OC(C)=O)C(C)=O | -3 | 22 | -4 | 68* | 4 | -18 | -33
CC(C)n1c(SCc2ccccc2F)nc2c1c(=O)n(C)c(=O)n2C | -10 | 21 | 25 | 57* | -5 | 22 | 58*
CC1Cc2ccccc2N1S(=O)(=O)c1cccc(C(=O)N2Cc3ccccc3CC2C(N)=O)c1 (centres undefined) | 12 | 17 | 14 | -11 | 4 | 45 | x
CC(C)C[C@H]1CNC(=S)N1C[C@H]1CCCN1C[C@H](Cc1ccccc1)N1C[C@H](Cc2ccc(O)cc2)N(CC2CCCCCC2)C1=S | x | -7 | 99* | 61* | -47 | 7 | 44*
CCOC(=O)C1=C(COC(=O)/C=C/c2cccc(F)c2)NC(=O)NC1C (centres undefined) | -16 | -3 | -10 | 18 | -10 | -7 | x
CN(C)/C=C/C(=O)c1ccc2noc(-c3ccccc3)c2c1 | 0 | 8 | 4 | 57* | -4 | -4 | 82*
O=C(/C=C/c1ccccc1)NC(NC(=S)Nc1ccc(Cl)cc1)C(Cl)(Cl)Cl (centres undefined) | 55 | 16 | 38 | 2 | -2 | u | x
COc1ccc([N+](=O)[O-])c(C=CC(=O)c2ccccn2)c1 | x | 23 | 101* | 91* | -29 | -2 | -59
CCOc1ccc(Nc2cc(C)c3ccccc3n2)cc1 | -138 | -232 | -320 | -1 | -4 | -70 | x
COc1cc(NC(=O)c2cc3ccccc3cc2OC)ccc1NC(=O)c1cccs1 | 18 | -19 | 47 | 59* | 17 | 9 | 102*
COC(=O)c1cccc(Cn2c(Cl)c(/C=N/NC(=O)c3ccco3)sc2=O)c1 | -7 | -7 | 17 | -5 | -16 | 2 | x
COc1ccc(-c2cn3cccnc3n2)cc1NC(=O)C(C)Oc1ccccc1 (centres undefined) | -4 | -6 | 13 | -20 | 22 | 10 | x
CCOC(=O)C1=C(COC(=O)c2ccc3ccccc3c2O)NC(=O)NC1C (centres undefined) | 8 | 1 | 21 | 23 | -11 | -7 | x
Cc1cc(=O)n2c3c(c4c(cc13)c(CN(C)C)cc(=O)n4C)OC2 | -2 | 15 | 3 | -83 | -2 | -23 | x
NS(=O)(=O)c1ccc(CCNC(=O)c2ccc(C#CC3(O)CCCCC3)cc2)cc1 | 11 | -14 | 87* | 81* | 3 | 6 | 80*
